Screens from PubChem BioAssay.
Compounds with a hit are over-represented: about 1.5% of the library has one in this group of screens.
MenB inh = blocks the Mycobacterium tuberculosis MenB enzyme | P9WNP5 | MenB enzyme assay, absorbance read-out | inhibition, % (no concentration beside the values) | actives 0.43% (n = 100,000) | AID 540299; in the data active means inhibition above about 21%, passing the limit was not always enough
Mtb MbtI inh = inhibitors of Mycobacterium tuberculosis siderophore enzyme MbtI; purified MbtI enzyme, fluorescence intensity read-out; actives 0.89% (n = 100,000); inhibition, % (test concentration not listed); AID 493033; P9WFX0; in the data active means inhibition mostly above about 56%, no sharp cut-off; inactive means mostly below about 77%
Polio RdRp inh = poliovirus RNA polymerase inhibition. P03300. poliovirus polymerase elongation, fluorescence polarization; active compounds read low. % elongation, % (compound at 16.7 µg/mL). actives 0.66% (n = 150,000); in the data active means % elongation below about 90%
Target sequence (P03300 1749-2209 limits assumed): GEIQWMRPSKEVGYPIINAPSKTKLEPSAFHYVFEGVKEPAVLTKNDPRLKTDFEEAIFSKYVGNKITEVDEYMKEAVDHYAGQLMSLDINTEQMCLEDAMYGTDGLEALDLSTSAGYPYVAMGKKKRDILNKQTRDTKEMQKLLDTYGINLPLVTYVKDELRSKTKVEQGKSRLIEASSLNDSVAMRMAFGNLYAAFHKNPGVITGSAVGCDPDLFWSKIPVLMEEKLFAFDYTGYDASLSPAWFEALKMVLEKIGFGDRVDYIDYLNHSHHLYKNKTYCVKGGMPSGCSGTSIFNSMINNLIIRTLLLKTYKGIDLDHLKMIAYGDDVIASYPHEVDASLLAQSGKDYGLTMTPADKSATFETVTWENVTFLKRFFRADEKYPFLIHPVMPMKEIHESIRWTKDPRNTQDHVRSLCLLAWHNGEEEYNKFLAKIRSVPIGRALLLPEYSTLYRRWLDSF
* hit, by the source's call; x = no result given.

SMILES | MenB inh | Mtb MbtI inh | Polio RdRp inh
C1CCC(c2nnc3n2N=C2CCCCC2S3)CC1 (stereo unspecified) | -19 | -30 | 104
O=C(Cc1ccc(Cl)cc1)Nc1ccc2nn(-c3ccccc3)nc2c1 | x | x | 107
C=CCSc1ncc2c(=S)[nH]c(=S)[nH]c2n1 | -102 | 56* | 93
CC1(O)COc2ccccc2O1 (stereo unspecified) | -26 | -7 | 104
Cc1ccc(S(=O)(=O)/N=C2/C=C(Sc3ncn[nH]3)C(=O)c3ccccc32)cc1 | x | 88* | x
Cc1ccc(Nc2nn(CCC(=O)O)c(=S)n2-c2ccc(C)cc2)cc1 | -16 | -8 | 101
COc1ccc(-c2cc(C(=O)NNC3=NCCCCC3)c3c(C)noc3n2)c(F)c1 | 3 | -50 | 98
CNc1sc(C(=O)c2ccc(OC)c(OC)c2)c(N)c1C#N | -6 | -5 | 102
O=C(NC(Cc1ccccc1)C(=O)OCc1ccccc1)c1cccs1 (stereo unspecified) | x | -5 | 104
CCC(=O)Nc1nn(CC)c2nc3ccccc3cc12 | -75 | 10 | 100
O=c1c2c(F)c(F)c(F)c(F)c2on2c3c(cc12)CCCC3 | -10 | -12 | 87*
O=C(CCCN1C(=O)c2ccccc2C1=O)NC1=NCCS1 | -17 | 2 | 100
c1csc(-c2csc3nc(CN4CCOCC4)nc(NC4CC4)c23)c1 | -41 | -1 | 108
Nc1cc(=O)[nH]c(SCCCCN2C(=O)c3ccccc3C2=O)n1 | -5 | 10 | 98
O=C(Cn1cnc2ccccc2c1=O)N1CCc2ccccc21 | 8 | -30 | 106
C=CCNC(=O)CSc1ccc(C)cc1 | -3 | -13 | 101
N#CCCSc1nnc(Cc2cccc3ccccc23)n1C1CCCCC1 | -39 | -1 | 108
CCNC(=O)COc1ccc(-c2nnco2)cc1 | 11 | -2 | 104
CCCN1COc2ccc3c(-c4ccccc4)cc(=O)oc3c2C1 | -19 | 20 | 104
O=C(CS(=O)(=O)Cc1ccccc1)Nc1ccccn1 | 36* | 7 | 101
CCOC(=O)c1c(-c2ccccc2)csc1NC(=O)C1CC1 | x | -4 | 103
CCn1c(=O)/c(=C\c2ccc(Cl)cc2)s/c1=C(/C#N)C(N)=O | -6 | 21 | 106
CCNc1ncnc2c1nnn2CC | -47 | 86* | 99
O=C1CCCCCN1C(=O)c1ccccc1 | -16 | 7 | 102
COc1ccc(/C=C(\C#N)C(N)=S)cc1 | -56 | 20 | 104
SMILES | MenB inh | Mtb MbtI inh | Polio RdRp inh
COCCn1c(-c2cccc(C)c2)nn(CN2CCCC(C(N)=O)C2)c1=S (stereo unspecified) | -20 | 8 | 102
CCOc1ccccc1NC(=O)C1CCCN(S(=O)(=O)c2c(C)[nH]c(=O)[nH]c2=O)C1 (stereo unspecified) | x | x | 102
COCCCNC(=O)c1cc2c(-c3cccc(OC)c3)nn(C)c2s1 | x | x | 103
C1CCCC(NCCCN2CCOCC2)CC1 | -28 | -14 | 101
CC1=NN(c2ccccc2)C(=O)C1(O)C1C(=O)c2ccccc2C1=O (stereo unspecified) | -166 | -3 | 29*
Cn1ccnc1P(=O)(O)c1ccccc1 | -2 | 6 | 88*
O=C1c2ccccc2C(=O)c2c1oc1c3c(ccc21)OCN(CCC1=CCCCC1)C3 | -22 | 5 | 98
Cc1onc(-c2ccccc2)c1C(=O)OCC(=O)c1ccc2[nH]c(=O)[nH]c2c1 | -18 | 2 | 76*
Cc1cccc(Cl)c1NC(=O)N1CCCN(c2ccc(C(F)(F)F)cn2)CC1 | -8 | -6 | 103
COc1ccc(-c2noc(N3CCCC(C(=O)N(C)c4cc(Cl)ccc4OC)C3)n2)cc1 (stereo unspecified) | -4 | 1 | 101
COc1cc(CO)ccc1OCc1ccc(C(=O)O)cc1 | -14 | 1 | 102
Cc1ccc(C(=O)C(C)OC(=O)C2=COCCO2)cc1C (stereo unspecified) | 1 | 1 | 90*
CSc1ncc(Cl)c(C(=O)NCCc2ccc(S(N)(=O)=O)cc2)n1 | -10 | -7 | 101
Nn1c(SCC(=O)NCc2ccc3c(c2)OCO3)nnc1C1CC1 | 14 | 81* | 104
OC(COCC1CC=CCC1)CN(Cc1ccccc1)Cc1ccccc1 (stereo unspecified) | -24 | x | 86*
CCN(Cc1ccccc1)C(=O)Cn1c(=O)n(NC(=O)c2ccccc2)c(=O)c2sccc21 | -7 | -5 | 102
O=C1CCC(=O)N1CN1CCN(c2ccccc2)CC1 | -22 | -14 | 105
Cc1cc(C)nc(SCc2nnc(SCC(=O)Nc3ccc(S(N)(=O)=O)cc3)n2C)n1 | -26 | 3 | 99
COc1ccc(/C=C2\SC(=O)NC2=S)cc1OC | -65 | 64* | 90
Cc1cc(C)c(C#N)c(SCC(=O)OC(C)C)n1 | -24 | -28 | 99
COc1ccc(C(c2ccc3cccnc3c2O)N2CCOCC2)cc1 (stereo unspecified) | -64 | 98* | 102
O=C(NCCC1=CCCCC1)c1cc2c(=O)[nH]c3ccccc3c2s1 | x | 22 | x
Cc1cc(C)n(C(=O)c2cccs2)n1 | 5 | 1 | 103
N#Cc1cc(C(=O)O)c(=O)[nH]c1SCc1ccccc1Cl | -10 | -86 | 98
CCc1ccc(C(=O)CSc2nnc(CN3CCCC3)n2Cc2ccccc2)s1 | -4 | 6 | 103
SMILES | MenB inh | Mtb MbtI inh | Polio RdRp inh
O=C(CSc1nnc(-c2ccoc2)c(-c2ccoc2)n1)c1ccc(-c2ccccc2)cc1 | 20 | 61* | 98
O=C(O)CSCC(=O)Nc1ccccc1-c1ccccc1 | 14 | 2 | 101
O=c1[nH][nH]c(=S)n1-c1ccc2c(c1)OCCO2 | 9 | x | 102
COCc1c(CSSCc2cnc(C)c(O)c2COC)cnc(C)c1O | 38* | 22 | 86*
N#Cc1c(-c2cccs2)cc(-c2ccc(C(=O)O)cc2)nc1SCc1cccs1 | 4 | x | 78*
CC1=CCC2C(=O)N(c3cccc(C(F)(F)F)c3)C(=O)C2C1 (stereo unspecified) | -21 | -2 | 101
COc1ccc2cc([C@H](C)C(=O)O)ccc2c1 | -7 | -1 | 99
CN1C2CCC1CC(O)C2 (stereo unspecified) | -10 | -12 | 104
O=C1CC(Nc2ccccc2)C(=O)N1c1ccccc1Cl (stereo unspecified) | -8 | x | 107
S=c1[nH]nc(NC2CC2)s1 | -37 | 89* | 102
COC1(NS(=O)(=O)c2ccc(C)cc2)C(C)=CC(=O)C=C1C | x | 94* | x
O=C(NN1C(=O)CSC1=S)c1ccc(F)cc1 | -50 | 15 | 103
Cc1cc(NS(=O)(=O)c2ccc(N3C(=O)C=CC3=O)cc2)no1 | 12 | 93* | 98
CCN(CC)c1ncnc2sc(C)c(C)c12 | x | 0 | 100
NNc1nnc(-c2ccccc2)c(-c2ccccc2)n1 | -41 | 73* | 100
Cc1c(O)ccc(C(=O)COc2ccccc2)c1O | -7 | 10 | 102
Cn1c(Cc2ccccc2)nnc1SC1CCOC1=O (stereo unspecified) | -2 | -8 | 106
CC(=O)Nc1ccc(-n2ccnc2P(=O)(O)c2ccccc2)cc1 | 9 | 5 | 94
NC(=S)N/N=C(/C(=O)c1ccccn1)c1ccccn1 | -8 | 91* | 74*
O=C(COC(=O)c1ccc(Cl)s1)c1ccc2[nH]c(=O)[nH]c2c1 | -12 | 5 | 79*
COc1ccc(C(=O)NCC23C=CC(O2)C2C(=O)N(c4ccccc4C)C(=O)C23)cc1 (stereo unspecified) | -1 | 65* | 103
C[C@H](NC(=O)c1ccc(Br)cc1)C(=O)O | -12 | 6 | 102
C/C(=N\NC(N)=S)c1ccc(Cl)cc1 | -54 | 61* | x
CCOC(=O)C1CCN(C(=O)CCC(=O)NNc2nc3ccccc3c3nc(-c4ccccc4)nn23)CC1 | 10 | -1 | 98
CC(C)(C)c1cc2nc(C(F)(F)F)cc(N3CCN(c4ncc(C(F)(F)F)cc4Cl)CC3)n2n1 | -12 | 16 | 103
